Pf Dd2 inh: blocks growth of Plasmodium falciparum Dd2 parasites; actives 2.3% (n = 94,000); P. falciparum Dd2 growth, SYBR Green, 72 h; stronger effect = lower value; activity change, % at 10 µM; in the data active means activity change below about -80%; inconclusive means no clear call, values can overlap the other calls
C diff growth: C. difficile growth inhibition; Clostridium difficile clinical isolate growth, OD600, 24 h; stronger effect = lower value; growth activity, negative = inhibition, % at 16 µg/mL (by protocol); actives 0.25% (n = 86,000);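 active means mean growth activity at or below -80% and every replicate also at or below -80%; inconclusive means mean at or below -80% but some replicate above -80%; inactive means mean growth activity above -80%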
T cruzi growth-1: T. cruzi proliferation inhibition. inhibition, % at 8.34 µM. actives 5.9% (n = 77,000). T. cruzi beta-gal in NIH3T3, GalScreen luminescence, 90 h. AID 624255;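 active means mean inhibition above about 93%, with at least 55% of replicates each passing it, limit read from the data, passing the limit was not always enough; inconclusive means only one of those two conditions holds; inactive means neither condition holds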
T cruzi growth-2: inhibitors of T. cruzi proliferation. T. cruzi beta-gal in NIH3T3, GalScreen luminescence, 90 h. shares compounds with T cruzi growth-1. inhibition, % at 8.35 µM. AID 651739. actives 72% (n = 5,600);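 active means mean replicate inhibition above about 95% and at least 55% of replicates individually reaching it, limit read from the data; inconclusive means only one of the two criteria is met; inactive means neither criterion is met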
T cruzi growth-3: blocks T. cruzi growth in NIH3T3 host cells. shares compounds with T cruzi growth-1. T. cruzi beta-gal in NIH3T3, GalScreen luminescence, 90 h. inhibition, % at 2.09 µM. actives 21% (n = 5,600);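 active means mean inhibition above about 95%, with at least 55% of replicates also reaching it, limit read from the data; inconclusive means meets just one of the two conditions; inactive means meets neither condition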
3T3 cytotox: cytotoxicity in mouse NIH/3T3 fibroblasts | cytotoxicity (signal decrease), % at 8.35 µM | actives 14% (n = 5,600) | shares compounds with T cruzi growth-1 | AID 651742 | NIH/3T3 viability, CellTiter-Glo ATP luminescence, 90 h;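 active means mean signal decrease across replicates above about 35% based on untreated-well scatter, with enough replicates individually passing, limit read from the data; inconclusive means no rule stated though some were filed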
3T3 cytotox 2: cytotoxicity in mouse NIH/3T3 fibroblasts. actives 56% (n = 5,600). AID 651744. inhibition, % at 24.9 µM. NIH/3T3 viability, CellTiter-Glo ATP luminescence, 90 h. shares compounds with T cruzi growth-1;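 active means mean loss of cell viability signal at or above a set limit, and enough replicates individually reaching it; inconclusive means meets only the mean limit or only the replicate share; inactive means meets neither condition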
Large screens that a line does not name were inactive (follow-up assays come after a bar, where shown); ! = not confirmed by another sample. The list is not random: actives were taken first. Their share in the collection is about 6.8%.

C[C@@H]1CCCCO[C@@H](CN(C)CC2CC2)[C@H](C)CN([C@H](C)CO)C(=O)c2cc(NC(=O)Nc3cccc4ccccc34)ccc2O1	none
COCC#Cc1ccc2c(c1)O[C@H](CN(C)Cc1ccccn1)[C@@H](C)CN([C@@H](C)CO)S2(=O)=O	none
CC(C)CC#Cc1ccc2c(c1)O[C@@H](CN(C)C(=O)Nc1ccccc1)[C@H](C)CN([C@@H](C)CO)S2(=O)=O	T cruzi growth-1 121 | T cruzi growth-2 107 | T cruzi growth-3 inactive | 3T3 cytotox inactive | 3T3 cytotox 2 78
CC(C)CC#Cc1ccc2c(c1)O[C@H](CN(C)C(=O)NC(C)C)[C@H](C)CN([C@H](C)CO)S2(=O)=O	none
C[C@H]1CCCCO[C@H](CN(C)C(=O)Nc2cccc3ccccc23)[C@@H](C)CN([C@@H](C)CO)C(=O)c2cc(NS(=O)(=O)c3ccc(Cl)cc3)ccc2O1	T cruzi growth-1 inconclusive | T cruzi growth-2 97 | T cruzi growth-3 119 | 3T3 cytotox inactive | 3T3 cytotox 2 inactive
C[C@H](CO)N1C[C@H](C)[C@@H](CN(C)S(=O)(=O)c2cn(C)cn2)Oc2cc(C#Cc3ccccc3)ccc2S1(=O)=O	T cruzi growth-1 104.9 | T cruzi growth-2 106.4 | T cruzi growth-3 inactive | 3T3 cytotox inactive | 3T3 cytotox 2 49.8
C[C@H](O)C#Cc1ccc2c(c1)O[C@@H](CN(C)Cc1ccncc1)[C@H](C)CN([C@H](C)CO)S2(=O)=O	T cruzi growth-1 113 | T cruzi growth-2 100 | T cruzi growth-3 inactive | 3T3 cytotox inactive | 3T3 cytotox 2 39
C[C@@H]1CN([C@H](C)CO)C(=O)c2cc(NC(=O)Nc3cccc4ccccc34)ccc2O[C@@H](C)CCCCO[C@@H]1CN(C)Cc1ccncc1	none
C[C@@H]1CN([C@H](C)CO)C(=O)c2cccc(NC(=O)C3CCOCC3)c2O[C@@H]1CN(C)S(C)(=O)=O	none
C[C@@H]1CN([C@@H](C)CO)C(=O)c2cc(C#CC3CC3)cnc2O[C@@H]1CN(C)C(=O)c1ccncc1	none (no result: C diff growth)
C[C@@H]1CCCCO[C@@H](CN(C)Cc2ccccc2)[C@@H](C)CN([C@H](C)CO)C(=O)c2cc(NC(=O)Nc3ccc(C(F)(F)F)cc3)ccc2O1	T cruzi growth-1 inconclusive | T cruzi growth-2 inactive | T cruzi growth-3 115 | 3T3 cytotox inactive | 3T3 cytotox 2 inactive
C[C@@H]1CN([C@@H](C)CO)C(=O)c2cc(C#CCN(C)C)cnc2O[C@@H]1CN(C)S(=O)(=O)c1ccccc1	none
CCc1cnc(N2[C@H](CO)[C@@H](c3ccc(C#CC(C)C)cc3)[C@@H]2C#N)s1	T cruzi growth-1 99 | T cruzi growth-2 101 | T cruzi growth-3 104 | 3T3 cytotox inactive | 3T3 cytotox 2 52
CCCNC(=O)Nc1ccc2c(c1)C(=O)N(C)[C@@H]1CC[C@H](CC(=O)NC)O[C@@H]1CO2	none
CN(C)c1ccc2c(c1)[C@@H]1C[C@H](CC(=O)NCc3ccc(Oc4ccccc4)cc3)O[C@H](CO)[C@@H]1O2	T cruzi growth-1 122 | T cruzi growth-2 inactive | T cruzi growth-3 inactive | 3T3 cytotox inactive | 3T3 cytotox 2 inconclusive
CCCC(=O)Nc1ccc2c(c1)OC[C@H](C)N(S(=O)(=O)c1cn(C)cn1)C[C@@H](C)[C@@H](OC)CN(C)C2=O	none
C[C@@H]1CN([C@@H](C)CO)S(=O)(=O)c2ccc(C#Cc3cccc(F)c3)cc2O[C@@H]1CN(C)S(=O)(=O)c1cn(C)cn1	none
O=C(NCC1CC1)[C@@H]1[C@@H](CO)[C@@H]2Cn3c(ccc(-c4ccccc4F)c3=O)[C@H]1N2Cc1cccnc1	none (no result: Pf Dd2 inh)
CN(C)C(=O)c1cccc(-c2ccc([C@H]3[C@@H](C#N)N(C(=O)C4CCCCC4)[C@H]3CO)cc2)c1	none
COCC(=O)Nc1ccc2c(c1)OC[C@@H](C)N(Cc1cccc(F)c1)C[C@H](C)[C@H](OC)CN(C)C2=O	none (no result: C diff growth)
Cc1cccc(-c2ccc([C@H]3[C@@H](CO)N4CCCCN(S(=O)(=O)c5cn(C)cn5)C[C@@H]34)cc2)c1	none
C[C@H](CO)N1C[C@H](C)[C@H](CN(C)S(=O)(=O)c2ccccc2F)Oc2ncc(/C=C/c3ccccc3)cc2C1=O	none
C[C@@H]1CN([C@H](C)CO)C(=O)c2cccc(NC(=O)c3ccncc3)c2O[C@@H]1CN(C)Cc1ccc2c(c1)OCO2	none
C[C@H]1CN([C@@H](C)CO)S(=O)(=O)c2ccc(C#CCC3CCCC3)cc2O[C@@H]1CN(C)C(=O)CC1CC1	T cruzi growth-1 121 | T cruzi growth-2 103 | T cruzi growth-3 113 | 3T3 cytotox inactive | 3T3 cytotox 2 105
CNC[C@@H]1Oc2c(NC(=O)C3CC3)cccc2C(=O)N([C@@H](C)CO)C[C@H]1C	none (no result: C diff growth)
N#C[C@@H]1N[C@@H](CO)[C@H]1c1ccc(C#Cc2ccccc2F)cc1	none
CC(C)CC#Cc1ccc2c(c1)O[C@@H](CN(C)Cc1ccc3c(c1)OCO3)[C@@H](C)CN([C@H](C)CO)S2(=O)=O	none
C[C@H](CO)N1C[C@H](C)[C@H](CN(C)Cc2ccccc2)Oc2ncc(/C=C/c3ccccc3)cc2C1=O	T cruzi growth-1 120! | T cruzi growth-2 117 | T cruzi growth-3 inactive | 3T3 cytotox 37 | 3T3 cytotox 2 102
C#Cc1ccc([C@H]2C=C(C(=O)N3CCOCC3)O[C@@H](OCCCCO)C2)cc1	none (no result: Pf Dd2 inh, T cruzi growth-1)
COCC(=O)Nc1ccc2c(c1)OC[C@@H](C)N(Cc1ccccc1OC)C[C@H](C)[C@@H](OC)CN(C)C2=O	none (no result: C diff growth)
COc1ccc2c3c(n(C)c2c1)[C@@H](CO)N(C(=O)c1cccc(F)c1)CC31CCN(CC2CC2)CC1	none (no result: C diff growth, T cruzi growth-1)
COc1cccc(-c2ccc3c(c2)O[C@@H](CN(C)C(=O)C2CCC2)[C@H](C)CN([C@@H](C)CO)S3(=O)=O)c1	T cruzi growth-1 110 | T cruzi growth-2 97 | T cruzi growth-3 inconclusive | 3T3 cytotox inactive | 3T3 cytotox 2 27
C/C=C/c1ccccc1[C@@H]1[C@@H](C#N)N(S(=O)(=O)c2cccc(F)c2)[C@H]1CO	none (no result: T cruzi growth-1)
CC(C)C#Cc1ccc2c(c1)O[C@H](CN(C)S(C)(=O)=O)[C@H](C)CN([C@@H](C)CO)S2(=O)=O	none

Assay outcomes as filed in PubChem BioAssay.
